Reference: the supplement of paper PMC12669032

Test system: Bacteroides uniformis
Assay: growth AUC relative to DMSO control (median of replicates) (fraction); higher = more growth (less inhibition), active = hit call of the paper
Details: 20 µM; 24 h;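 active = AUC reduced over 20% with Padj below 0.05 in at least 2 of 3 replicates; inactive = otherwise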
Summary of the method: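 Gut bacterial monocultures were grown anaerobically at 37 °C in mGAM, starting at OD600 0.05, with 20 µM compound (1% DMSO) in round-bottom 96-well plates under pierced gas-permeable seals. OD600 was read hourly for 24 h. Area under the growth curve (minimum OD set to 0) was normalised to the plate median of DMSO controls, or to row and column medians on the industrial chemical plate. The value is the median of three biological replicates grown on separate days.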

Compound	growth AUC
CN(C)c1nc(=O)n(C2CCCCC2)c(=O)n1C	1.01 (inactive)
Nc1c(Cl)c(Cl)c(Cl)c(Cl)c1Cl	0.981 (inactive)
Oc1ccc(-c2ccccc2)cc1	0.957 (inactive)
Cn1cc(-c2ccccc2)c(=O)c(-c2cccc(C(F)(F)F)c2)c1	0.977 (inactive)
CCCOCC(=Nc1ccc(Cl)cc1C(F)(F)F)n1ccnc1	0.913 (inactive)
O=P(O)(O)CCCl	1.03 (inactive)
CCNc1nc(NC(C)C)[nH]c(=O)n1	1.07 (inactive)
CC1=NNC(=O)N(/N=C/c2cccnc2)C1	1.04 (inactive)
S=C1NCCN1	1.03 (inactive)
COC(=O)N(C(=O)N1CO[C@@]2(C(=O)OC)Cc3cc(Cl)ccc3C2=N1)c1ccc(OC(F)(F)F)cc1	0.98 (inactive)
Clc1ccccc1Cl	1.03 (inactive)
C#CCC1=C(C)C(OC(=O)C2C(C=C(C)C)C2(C)C)CC1=O (stereo not drawn)	0.932 (inactive)
Cc1nnc(-c2ccccc2)c(=O)n1N	0.986 (inactive)
COC(=O)c1ccccc1CS(=O)(=O)NC(=O)Nc1nc(OC)cc(OC)n1	1.01 (inactive)
CCCCCCCCCc1ccc(O)cc1	0.289 (active)
COP(N)(=S)Oc1ccccc1C(=O)OC(C)C (stereo not drawn)	0.999 (inactive)
O=C(NCCc1ncc(C(F)(F)F)cc1Cl)c1ccccc1C(F)(F)F	0.987 (inactive)
CCN(Cc1ccc(Cl)nc1)/C(=C/[N+](=O)[O-])NC	1.01 (inactive)
